Laboratory results taken from PubChem BioAssay (Tox21).
Where “and” joins values, the source holds several entries; their conditions need not be identical. Equal values may be shown once. Records with an inconclusive call do not appear. A number with no mark means an inactive call. Calls of active or inactive are those of the source. Calls follow the shape of the dose curve; as a rule, active = well fitted activation curve with a large enough effect; inconclusive = small, poorly fitted or top-dose-only effect; inactive = flat fitted curve, though single readings scatter. Residues, ends and D or L forms follow the SMILES beside them.
% is scaled to controls: 0 for no effect and ±100 for the full control effect.

Test: qHTS assay to identify small molecule phospholipidosis (PLD) inducers (AID 1259344)
Settings: HepG2 phospholipidosis, LipidTOX Red imaging, 24 h; series mostly up to 38.3 µM; PLD induction: at the top concentration
Text: National Center for Advancing Translational Sciences [NCATS]
Drug-induced Phospholipidosis (PLD) caused by cationic amphiphilic drugs is characterized by the appearance of unicentric or multicentric-lamellar bodies when viewed under electron microscope. Electron microscopy is the gold standard method for PLD detection, however, this method is time-consuming and labor intensive, making it unsuitable for evaluating a large set of compounds. A cell-based phospholipidosis assay has been developed using the LipidTox reagent in HepG2 cells and miniaturized into a 1536-well plate format. Drug induced phospholipid accumulation is stained with the LipidTox dyes in red color which then is determined using an automated high content screening system.
HepG2 cells are dispensed at 900 cells/3 uL/well into Collagen I-coated 1536-well black-wall/clear-bottom assay plates (Greiner Bio-One, Monroe, NC) using the Multidrop Combi 8 channel dispenser (Thermo Fisher, Waltham, MA, USA). The assay plates are incubated at 37 C for 4 hours to allow the cell attachment. 3 uL of 1:500 LipidTOX Red dye is added using the dispenser, and then 23 nL compounds are added via a Wako Pintool station (Wako Automation, San Diego, CA). Amiodarone, a known PLD inducer, was used as a positive control and DMSO was used as a negative control. The assay plates were then incubated at 37 C for 24 hours.
For fixations, 4 uL of 8% paraformaldehyde fixative solution containing 10 ug/mL Hoechst 33342 in Dulbecco's phosphate-buffered saline (DPBS) is added using a Kalypsys washer/dispenser (Kalypsys, San Diego, CA, USA). After incubation at room temperature for 30 min, the assay plates are washed once with DPBS using a Kalypsys washer/dispenser. The assay plates are then sealed and stored at 4 C before imaging. The fluorescence intensities (595 nm excitation, 615 nm emission for LipidTOX; 352 nm excitation, 461 nm emission for Hoechst 33342) are measured using an ImageXpress Micro Widefield High Content Screening System (Molecular Devices, Sunnyvale, CA, USA) with a 20x Plan Fluor objective. Images are acquired for one site in each well and analyzed with the MetaXpress software (Molecular Devices) using the Transfluor module. Several algorithmic outputs, such as pit count per well, pit count per cell, pit integrated intensity per well, and pit integrated intensity per cell, are used for quantitative image analysis for PLD.
For `C=CC1=C(C(=O)O)N2C(=O)[C@@H](NC(=O)/C(=N/OCC(=O)O)c3csc(N)n3)[C@H]2SC1` (stereo in doubt), the “PLD induction” value was -0.167% [at 15.5 µM]. In the case of `CC(C)COC(=O)OCN1C(=O)CN(CCN2CC(=O)N(COC(=O)OCC(C)C)C(=O)C2)CC1=O`, the “PLD induction” value is reported as -0.0088%. In the case of `CC/C=C\C/C=C\C/C=C\C/C=C\C/C=C\CCCC(=O)O`, the “PLD induction” value is reported as -0.22%. In the case of `COc1ccc([C@@H]2CC(=O)c3c(O)cc(O[C@@H]4O[C@H](CO[C@@H]5O[C@@H](C)[C@H](O)[C@@H](O)[C@H]5O)[C@@H](O)[C@H](O)[C@H]4O)cc3O2)cc1O`, the “PLD induction” value is reported as -0.0576% [at 15.5 µM]. With `COc1cc([C@@H]2c3cc4c(cc3[C@@H](O[C@@H]3O[C@@H]5CO[C@@H](C)O[C@H]5[C@H](O)[C@H]3O)[C@H]3COC(=O)[C@H]23)OCO4)cc(OC)c1O` the “PLD induction” value was 1.34%. In the case of `Cc1cc(-c2ccc(N=Nc3ccc4c(S(=O)(=O)O)cc(S(=O)(=O)O)c(N)c4c3O)c(C)c2)ccc1N=Nc1ccc2c(S(=O)(=O)O)cc(S(=O)(=O)O)c(N)c2c1O`, the Potency is reported as “inactive”. In the case of `Cc1ccc(C(C)(C)c2ccc(C)cc2)cc1`, the “PLD induction” value is reported as -0.975%. For `CCOc1cc(CC(=O)N[C@@H](CC(C)C)c2ccccc2N2CCCCC2)ccc1C(=O)O`, the “PLD induction” value was 4.37% [at 15.5 µM]. In the case of `CCC(C)(C)c1ccc(CC(C)CN2C[C@@H](C)O[C@@H](C)C2)cc1` (stereo not given in full), the “PLD induction” value is reported as 5.55%. In the case of `COc1cc2c(cc1OC)[C@@H](Cc1cc(OC)c(OC)c(OC)c1)[N+](C)(CCCOC(=O)CC/C=C/CCC(=O)OCCC[N+]1(C)CCc3cc(OC)c(OC)cc3[C@H]1Cc1cc(OC)c(OC)c(OC)c1)CC2` (stereo not given in full), the Potency is reported as “inactive”. For `CCN(CC)C(=O)[C@]1(c2ccccc2)C[C@@H]1CN`, the “PLD induction” value was 1.32%. In the case of `C=C1[C@H](CO)[C@@H](O)C[C@@H]1n1cnc2c(=O)[nH]c(N)nc21`, the “PLD induction” value is reported as 2.21%. In the case of `C[C@H](NCCc1ccc(O)cc1)[C@H](O)c1ccc(O)cc1`, the “PLD induction” value is reported as -0.415%. With `CCCCCCCCCCCCCCCCCCOCC(COP(=O)([O-])OCC[N+](C)(C)C)OC` (stereo not given) the “PLD induction” value was -0.602%. With `C[C@H](Cc1ccc(O)c(O)c1)[C@@H](C)Cc1ccc(O)c(O)c1` the “PLD induction” value was -1.08%. For `CC(C)CCC[C@@H](C)[C@H]1CC[C@H]2[C@@H]3CC=C4C[C@@H](O)CC[C@]4(C)[C@H]3CC[C@]12C`, the “PLD induction” value was -1.5%. In the case of `O=C1c2ccccc2CN2C(=O)c3ccccc3CN12`, the “PLD induction” value is reported as -0.683%. With `O=C1c2ccccc2-c2n[nH]c3cccc1c23` the “PLD induction” value was -0.308%. With `CCOc1ccc(NC(=S)Nc2ccc(OCC)cc2)cc1` the “PLD induction” value was 0.321%. For `C[N+]1(CCCCC[N+]2(C)CCCC2)CCCC1`, the “PLD induction” value was -0.372%. For `CC(C)OC(=O)Nc1ccc2nc(-c3cscn3)[nH]c2c1`, the “PLD induction” value was 1.3%. With `Nc1c(CC(=O)O)cccc1C(=O)c1ccccc1` the PLD induction was -2.85% [at 7.66 µM] and -2.33% [at 7.66 µM]. With `O=[N+]([O-])c1ccc(O)c2ncccc12` the “PLD induction” value was -0.368%. For `NC(N)=NCc1cccc(I)c1`, the Potency was “inactive”. With `CC(C)[C@H](NC(=O)[C@H](CC(=O)O)NC(=O)[C@H](CCCCN)NC(=O)[C@@H](N)CCCN=C(N)N)C(=O)N[C@@H](Cc1ccc(O)cc1)C(=O)O` (H-RKDVY-OH) the “PLD induction” value was -0.269%. In the case of `CCOc1ccc(S(=O)(=O)O)c2cccnc12`, the “PLD induction” value is reported as -0.0145%. With `CO[C@H]1C[C@H](O[C@H]2[C@H](C)[C@@H](O[C@@H]3O[C@H](C)C[C@H](N(C)C)[C@H]3O)[C@@H](C)C[C@]3(CO3)C(=O)[C@H](C)[C@@H](O)[C@@H](C)[C@@H](C)OC(=O)[C@@H]2C)O[C@@H](C)[C@@H]1O` the “PLD induction” value was 0.285% [at 15.5 µM]. In the case of `Cc1c(N)nc([C@H](CC(N)=O)NC[C@H](N)C(N)=O)nc1C(=O)N[C@H](C(=O)N[C@H](C)[C@@H](O)[C@H](C)C(=O)N[C@H](C(=O)NCCc1nc(-c2nc(C(=O)NCCCCN=C(N)N)cs2)cs1)[C@@H](C)O)[C@@H](O[C@@H]1O[C@@H](CO)[C@@H](O)[C@H](O)[C@@H]1O[C@H]1O[C@H](CO)[C@@H](O)[C@H](OC(N)=O)[C@@H]1O)c1cnc[nH]1`, the Potency is reported as “inactive”. For `C=C1C(CCl)(CCl)C2(Cl)C(Cl)C(Cl)C1(Cl)C2(Cl)Cl` (stereo not given), the “PLD induction” value was 12.4%. For `CCCCCCOC(=O)c1cccnc1`, the “PLD induction” value was -0.444%. With `COC(=O)C[C@](O)(CCCC(C)(C)O)C(=O)O[C@@H]1C(OC)=CC23CCCN2CCc2cc4c(cc2[C@H]13)OCO4` (stereo not given in full) the Potency was “inactive”. `O=C(O)CC(O)(CC(=O)O)C(=O)O` showed a PLD induction of -0.895% [at 1.53 µM]. For `CCCCCCCCCCCCCC(=O)OCC(COP(=O)([O-])OCC[N+](C)(C)C)OC(=O)CCCCCCCCCCCCC` (stereo not given), the “PLD induction” value was 11.8%. In the case of `O=C(O)Cc1nn(Cc2ccc(Br)cc2F)c(=O)c2ccccc12`, the “PLD induction” value is reported as -1.23%. For `NCCCC(=O)O`, the “PLD induction” value was -1.08%. In the case of `CC1=C(/C=C/C(C)=C/C=C/C(C)=C/C=C/C=C(C)/C=C/C=C(C)/C=C/C2=C(C)CCCC2(C)C)C(C)(C)CCC1`, the “PLD induction” value is reported as 0.0985%. For `O=C1CCC(c2ccc(-n3ccnc3)cc2)=NN1`, the “PLD induction” value was -0.849%. For `CO/N=C(\C(=O)N[C@@H]1C(=O)N2C(C(=O)O)=C(CSc3nc(C)c(CC(=O)O)s3)CS[C@H]12)c1csc(N)n1`, the “PLD induction” value was 1.35%. In the case of `NCC(O)CC(=O)O` (stereo not given), the “PLD induction” value is reported as 0.204%. In the case of `CO/N=C(\C(=O)N[C@@H]1C(=O)N2C(C(=O)[O-])=C(C[n+]3ccc(N)n3CCO)CS[C@H]12)c1csc(N)n1`, the “PLD induction” value is reported as 0.43%.
